# Test results reported in PubChem BioAssay (EPA / NIEHS).
# Active and inactive are the calls of the source. The calls were made as follows: active = hit-call score of the fitted dose curve at least 0.9, where 1 is the maximum; inactive = score below 0.9.
# Read-out: Intercellular Adhesion Molecule 1 (ICAM1), ICAM1 (gene 3383)
# Test: LTEA_HepaRG_ICAM1: Life Technologies and Expression Analysis (LTEA) Assay for Intercellular Adhesion Molecule 1 (ICAM1) using HepaRG (AID 2283507)
# Conditions: mRNA level, 48 h; actives raise or lower the signal
# How it was run: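 Differentiated human HepaRG cells in serum-free induction medium exposed 48 h in duplicate to 8 half-log concentrations (top 100 uM, 0.5% DMSO). ICAM1 mRNA quantified by TaqMan qRT-PCR, normalized to ACTB, GAPDH and POLR2A; bidirectional fitting versus DMSO.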
SMILES,outcome,AC50
COc1cc(C=O)ccc1O,inactive,
COC(=O)c1ccc(O)cc1,inactive,
C=CCc1ccc(O)c(OC)c1,inactive,
CN1CCN(Cc2cc(-c3ccc4[nH]c(=O)oc4c3)co2)[C@@H](c2ccc(F)cc2)C1,inactive,
CC(=O)OC/C=C(\C)CCC=C(C)C,inactive,
CCCCCCCCCCCC(=O)OC,inactive,
Oc1ccc2c(c1)OC[C@@H](N1CCC(O)(c3ccc(F)cc3)CC1)[C@H]2O,inactive,
O=C(OCCCCCOC(=O)c1ccccc1)c1ccccc1,,3.24 µM (active)
NCC1(Cc2noc(=O)[nH]2)CCCCC1,inactive,
CCCCOC(=O)CCCCCCCCC(=O)OCCCC,inactive,
CCc1c(C(=O)NN2CCCCC2)nn(-c2ccc(Cl)cc2Cl)c1-c1ccc(Br)cc1,,26.6 µM (active)
O=C(O)CCCCC(=O)O,inactive,
Cc1c(C(=O)O)c(O)cc2c1C(=O)c1c(O)c([C@@H]3O[C@H](CO)[C@@H](O)[C@H](O)[C@H]3O)c(O)c(O)c1C2=O,inactive,
Cc1ccc(C)c(O)c1C,inactive,
OC[C@@H](O)[C@@H](O)[C@H](O)[C@H](O)CO,inactive,
C1CCC(SSC2CCCCC2)CC1,inactive,
Cc1oc(-c2ccccc2)nc1CCOc1cccc2c1ccn2CCC(=O)O,,85.6 µM (active)
Cc1ccccc1Cl,inactive,
c1cc(-c2ccncc2)ccn1,inactive,
Cc1cc(=O)[nH]c(=S)[nH]1,inactive,
Cc1cccc([N+](=O)[O-])c1C,inactive,
CCCCCCOCCO,inactive,
CC(CO)OC(C)CO (stereo not given) (tested in a mixture with another compound),inactive,
O=C(O)Cc1ccccc1Nc1c(Cl)cccc1Cl,inactive,
Cc1ccc(C(C)C)c(O)c1,inactive,
CN1CCCC1=O,inactive,
Nc1ccc2c(c1)C(=O)c1ccccc1C2=O,inactive,
CC1=C(/C=C/C(C)=C/C=C/C(C)=C/CO)C(C)(C)CCC1,inactive,
CCCCCCCCCCCCCO,inactive,

# Read-out: Insulin-like growth factor-binding protein 1 (IGFBP1), IGFBP1 (gene 3484)
# Test: LTEA_HepaRG_IGFBP1: Life Technologies and Expression Analysis (LTEA) Assay for Insulin-like growth factor-binding protein 1 (IGFBP1) using HepaRG (AID 2283508)
# Conditions: mRNA level, 48 h; actives raise or lower the signal
# How it was run: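 HepaRG cells, plated 48 h then switched to serum-free induction medium, exposed in duplicate for 48 h to 8-point half-log series from 100 uM in 0.5% DMSO. mRNA measured by qRT-PCR, normalized to ACTB/GAPDH/POLR2A; bidirectional fit versus DMSO.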
SMILES,outcome,AC50
COC(=O)c1ccc(O)cc1,inactive,
CN1CCN(Cc2cc(-c3ccc4[nH]c(=O)oc4c3)co2)[C@@H](c2ccc(F)cc2)C1,inactive,
CCCCCCCCCCCC(=O)OC,inactive,
Oc1ccc2c(c1)OC[C@@H](N1CCC(O)(c3ccc(F)cc3)CC1)[C@H]2O,inactive,
O=C(OCCCCCOC(=O)c1ccccc1)c1ccccc1,,1.99 µM (active)
NCC1(Cc2noc(=O)[nH]2)CCCCC1,inactive,
CCCCOC(=O)CCCCCCCCC(=O)OCCCC,inactive,
CCc1c(C(=O)NN2CCCCC2)nn(-c2ccc(Cl)cc2Cl)c1-c1ccc(Br)cc1,,31.6 µM (active)
Cc1ccc(C)c(O)c1C,inactive,
OC[C@@H](O)[C@@H](O)[C@H](O)[C@H](O)CO,inactive,
Cc1ccccc1Cl,inactive,
Cc1cc(=O)[nH]c(=S)[nH]1,inactive,
Cc1cccc([N+](=O)[O-])c1C,inactive,
O=C(O)Cc1ccccc1Nc1c(Cl)cccc1Cl,inactive,
Cc1ccc(C(C)C)c(O)c1,inactive,
CN1CCCC1=O,inactive,
CCCCCCCCCCCCCO,inactive,

# Read-out: Interleukin 6 (IL6), IL6 (gene 3569)
# Test: LTEA_HepaRG_IL6: Life Technologies and Expression Analysis (LTEA) Assay for Interleukin 6 (IL6) using HepaRG (AID 2283509)
# Conditions: mRNA level, 48 h; actives raise or lower the signal
# How it was run: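 Changes in IL6 mRNA, up or down relative to 0.5% DMSO controls, were derived from concentration-response curves in human HepaRG cells treated for 48 h at up to 100 uM, with ACTB, GAPDH and POLR2A as normalizers.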
SMILES,outcome,AC50
COc1cc(C=O)ccc1O,inactive,
COC(=O)c1ccc(O)cc1,inactive,
C=CCc1ccc(O)c(OC)c1,inactive,
CN1CCN(Cc2cc(-c3ccc4[nH]c(=O)oc4c3)co2)[C@@H](c2ccc(F)cc2)C1,,50 µM (active)
CC(=O)OC/C=C(\C)CCC=C(C)C,inactive,
CCCCCCCCCCCC(=O)OC,inactive,
Oc1ccc2c(c1)OC[C@@H](N1CCC(O)(c3ccc(F)cc3)CC1)[C@H]2O,inactive,
O=C(OCCCCCOC(=O)c1ccccc1)c1ccccc1,,1.02 µM (active)
NCC1(Cc2noc(=O)[nH]2)CCCCC1,inactive,
CCCCOC(=O)CCCCCCCCC(=O)OCCCC,inactive,
CCc1c(C(=O)NN2CCCCC2)nn(-c2ccc(Cl)cc2Cl)c1-c1ccc(Br)cc1,,76.5 µM (active)
O=C(O)CCCCC(=O)O,inactive,
Cc1c(C(=O)O)c(O)cc2c1C(=O)c1c(O)c([C@@H]3O[C@H](CO)[C@@H](O)[C@H](O)[C@H]3O)c(O)c(O)c1C2=O,inactive,
Cc1ccc(C)c(O)c1C,inactive,
OC[C@@H](O)[C@@H](O)[C@H](O)[C@H](O)CO,inactive,
C1CCC(SSC2CCCCC2)CC1,inactive,
Cc1oc(-c2ccccc2)nc1CCOc1cccc2c1ccn2CCC(=O)O,,82 µM (active)
Cc1ccccc1Cl,inactive,
c1cc(-c2ccncc2)ccn1,inactive,
Cc1cc(=O)[nH]c(=S)[nH]1,inactive,
Cc1cccc([N+](=O)[O-])c1C,inactive,
CCCCCCOCCO,inactive,
CC(CO)OC(C)CO (stereo not given) (tested in a mixture with another compound),inactive,
O=C(O)Cc1ccccc1Nc1c(Cl)cccc1Cl,inactive,
Cc1ccc(C(C)C)c(O)c1,inactive,
CN1CCCC1=O,inactive,
Nc1ccc2c(c1)C(=O)c1ccccc1C2=O,inactive,
CC1=C(/C=C/C(C)=C/C=C/C(C)=C/CO)C(C)(C)CCC1,inactive,
CCCCCCCCCCCCCO,inactive,
